Data taken from the antibiotic and cytotoxicity screens of Wong et al. (2023).
The whole screen tested about 39,000 compounds, of which about 3,300 (8.5%) were called active. What follows is part of a selection rich in actives, with near analogues and random picks from the rest.

System: HepG2
Test: cytotoxicity call (relative viability < 0.9)
Settings: 10 µM

Compound	cytotoxicity call
CCOC(=O)CCCCCC(=O)Nc1ccc2c(c1)C(=O)N([C@H](C)CO)C[C@@H](C)[C@@H](CN(C)S(=O)(=O)c1ccc(Cl)cc1)OCCCC[C@H](C)O2	inactive
COc1ccc2c(c1)OCC(Cc1ccc(O)c(OC)c1)C2=O (stereo not drawn)	inactive
C[C@@H]1CN([C@@H](C)CO)C(=O)CCCn2cc(nn2)CO[C@@H]1CN(C)S(=O)(=O)c1ccc(C#N)cc1	inactive
C[C@@H]1O[C@H](O[C@H]2[C@H](OC(=O)[C@]34CCC(C)(C)C[C@@H]3C3=CC[C@@H]5[C@@]6(C)CC[C@H](O[C@@H]7O[C@@H](C)[C@H](O[C@@H]8OC[C@@H](O)[C@H](O)[C@H]8O)[C@@H](O)[C@H]7O)C(C)(C)[C@@H]6CC[C@@]5(C)[C@]3(C)C[C@@H]4O)OC[C@H](O)[C@H]2O)[C@H](O)[C@H](O)[C@H]1O[C@@H]1O[C@H](CO)[C@@H](O)[C@H](O)[C@H]1O	inactive
C[C@@H]1CN([C@@H](C)CO)C(=O)c2cccc(NC(=O)c3cnccn3)c2O[C@H]1CN(C)CC1CCCCC1	inactive
CCCN(C)C[C@H]1OCCCC[C@@H](C)Oc2ccc(NC(=O)Nc3c(C)noc3C)cc2C(=O)N([C@H](C)CO)C[C@@H]1C	inactive
COc1ccc(NC(=O)Nc2ccc3c(c2)C(=O)N([C@H](C)CO)C[C@H](C)[C@@H](CN(C)C(=O)Cc2ccccc2)OCCCC[C@@H](C)O3)cc1	inactive
C[C@H]1CN([C@@H](C)CO)C(=O)c2cccc(NC(=O)Nc3ccc(F)cc3)c2O[C@H]1CN(C)S(C)(=O)=O	inactive
NC(=O)N/N=C/c1ccc([N+](=O)[O-])o1	inactive
C[C@@H]1CN([C@H](C)CO)C(=O)Cc2cc(NC(=O)C3CCCCC3)ccc2O[C@H]1CN(C)Cc1ccc(C(F)(F)F)cc1	inactive
CCN(CC)CCOC(=O)c1ccc(N)cc1.Cl	inactive
COc1ccc(CN(C)C[C@@H]2OCCCC[C@H](C)Oc3ccc(NC(=O)Nc4ccc(OC)cc4)cc3C(=O)N([C@@H](C)CO)C[C@H]2C)cc1	active
O=C(C[C@@H]1C[C@@H]2c3cc(NC(=O)NC4CCCC4)ccc3O[C@@H]2[C@H](CO)O1)NCc1ccc2c(c1)OCO2	inactive
C[C@H]1CN([C@@H](C)CO)C(=O)c2cc(NS(=O)(=O)c3ccccc3)ccc2O[C@H]1CN(C)Cc1ccc(-c2ccccc2)cc1	inactive
C[C@H]1CN([C@@H](C)CO)C(=O)Cc2cc(NS(=O)(=O)c3ccc(Cl)cc3)ccc2O[C@@H]1CN(C)Cc1ccc(C(F)(F)F)cc1	active
Cc1ccc(S(=O)(=O)N(C)C[C@@H]2Oc3ccc(NC(=O)Nc4ccc(C(F)(F)F)cc4)cc3CC(=O)N([C@@H](C)CO)C[C@H]2C)cc1	active
C[C@@H]1CN([C@@H](C)CO)C(=O)c2cccc(NC(=O)Nc3ccccc3)c2O[C@@H]1CN(C)C(=O)Nc1ccc(C(F)(F)F)cc1	inactive
COc1ccc(S(=O)(=O)N(C)C[C@H]2OCc3cn(nn3)CCCC(=O)N([C@H](C)CO)C[C@@H]2C)cc1	inactive
C[C@@H]1CN([C@@H](C)CO)C(=O)c2cc(NC(=O)C3CCCCC3)ccc2O[C@@H](C)CCCCO[C@@H]1CN(C)Cc1ccccc1	inactive
C[C@@H]1CN([C@@H](C)CO)S(=O)(=O)c2ccc(C#Cc3ccc(F)cc3)cc2O[C@H]1CN(C)C(=O)CN(C)C	inactive
COc1ccc([C@@H]([C@H](Cc2ccccc2)OC(C)=O)N2C[C@H]3[C@H]([C@@H](OC(C)=O)c4ccccc4)ON(C)[C@H]3[C@@H]2Cc2ccccc2)cc1	active

Compound	cytotoxicity call
COc1ccc(NC(=O)Nc2cccc3c2O[C@@H](CN(C)Cc2ccc(C(F)(F)F)cc2)[C@@H](C)CN([C@H](C)CO)C3=O)cc1	inactive
COc1ccc(S(=O)(=O)Nc2ccc3c(c2)CC(=O)N([C@H](C)CO)C[C@H](C)[C@H](CN(C)S(=O)(=O)c2ccc(OC)cc2)O3)cc1	inactive
O=c1[nH][nH]c(=O)c(Cl)c1Cl	inactive
C[C@@H]1CN([C@@H](C)CO)C(=O)c2cccc(NS(=O)(=O)c3cn(C)cn3)c2O[C@H]1CN(C)C(=O)NC1CCCCC1	inactive
C[C@H]1CN([C@@H](C)CO)C(=O)c2cccc(NS(=O)(=O)c3ccccc3)c2O[C@@H]1CN(C)Cc1ccc(Cl)c(Cl)c1	inactive
OCCCn1cnnc1	inactive
CN1C(=O)c2cc(NC(=O)c3ccc(F)cc3)ccc2OC[C@H]2O[C@H](CC(=O)N3CCOCC3)CC[C@H]21	inactive
COC1CC(OC2C(C)OC(OC3C(C)=CCC4CC(CC5(C=CC(C)C(C6CCCCC6)O5)O4)OC(=O)C4C=C(C)C(O)C5OCC(=CC=CC3C)C45O)CC2OC)OC(C)C1O (stereo not drawn)	inactive
Cc1ccc(S(=O)(=O)Nc2ccc3c(c2)CC(=O)N([C@@H](C)CO)C[C@@H](C)[C@@H](CN(C)Cc2ccc(-c4ccccc4)cc2)O3)cc1	active
Cc1ccc(S(=O)(=O)c2c[nH]c(=O)[nH]2)cc1	inactive
Cc1cc(O)c(C=O)c2c1C(=O)Oc1c(COC(=O)C=CC(=O)O)c(O)c(C(=O)O)c(C)c1O2	inactive
C[C@H](CO)N1C[C@H](C)[C@H](CN(C)S(=O)(=O)c2cn(C)cn2)Oc2c(NS(=O)(=O)c3cn(C)cn3)cccc2C1=O	inactive
C[C@@H]1CCCCO[C@@H](CN(C)Cc2ccncc2)[C@H](C)CN([C@H](C)CO)C(=O)c2cc(NC(=O)C3CCCCC3)ccc2O1	inactive
C[C@H](CO)N1C[C@H](C)[C@H](CN(C)Cc2ccc(C(=O)O)cc2)OCCCC[C@H](C)Oc2ccc(NS(=O)(=O)c3ccc(Cl)cc3)cc2C1=O	inactive
COc1ccc(cc1)CN1C[C@]2(CN(C2)C(=O)Cc2ccncc2)c2c([nH]c3cc(ccc23)OC)[C@H]1CO	inactive
CN1CCN(C(=O)C[C@@H]2CC[C@H]3[C@@H](COC[C@H](O)CN3C(=O)C3CCOCC3)O2)CC1	inactive
COc1ccc([Si](C)(C)[C@H]2[C@H](CC(=O)N3Cc4ccccc4C[C@H]3CO)O[C@@]3(C(=O)N(Cc4cccc(N5CCOC5=O)c4)c4ccccc43)[C@@H]2C)cc1	inactive
C[C@@H]1CN([C@@H](C)CO)C(=O)c2cc(NC(=O)Cc3ccccc3)ccc2O[C@@H]1CN(C)S(C)(=O)=O	inactive
O=C(Nc1cc(Cl)ccc1Cl)c1cc(Cl)ccc1NS(=O)(=O)c1ccc(Cl)c([N+](=O)[O-])c1	active
NCCc1cc2nc(-c3ccncc3)ccn2n1	inactive
C[C@@H]1CCCCO[C@H](CN(C)Cc2ccc(C(=O)O)cc2)[C@H](C)CN([C@@H](C)CO)C(=O)c2cc(NC(=O)Nc3cccc4ccccc34)ccc2O1	inactive

Compound	cytotoxicity call
COC1(NC(=O)CSCC#N)C(=O)N2C(C(=O)[O-])=C(CSc3nnnn3C)CSC21.[Na+] (stereo not drawn)	inactive
Cc1noc(C)c1S(=O)(=O)Nc1ccc2c(c1)C(=O)N([C@@H](C)CO)C[C@@H](C)[C@@H](CN(C)C(=O)Nc1ccc(C(F)(F)F)cc1)OCCCC[C@@H](C)O2	inactive
C[C@@H]1CN([C@@H](C)CO)C(=O)c2cc(NC(=O)Cc3cn(C)c4ccccc34)ccc2O[C@@H]1CN(C)C(=O)Nc1ccc(C(F)(F)F)cc1	inactive
C[C@@H]1CCCCO[C@H](CN(C)Cc2ccc(Cl)c(Cl)c2)[C@@H](C)CN([C@H](C)CO)C(=O)c2cc(NS(=O)(=O)c3ccc(F)cc3)ccc2O1	inactive
Cc1noc(C)c1S(=O)(=O)N(C)C[C@H]1Oc2c(NS(=O)(=O)c3ccccc3)cccc2C(=O)N([C@@H](C)CO)C[C@H]1C	inactive
Cc1ncc([N+](=O)[O-])n1CCO	inactive
CCC(C)C1OC2(C=CC1C)CC1CC(CC=C(C)C(OC3CC(OC)C(OC4CC(OC)C(O)C(C)O4)C(C)O3)C(C)C=CC=C3COC4C(OC)C(C)=CC(C(=O)O1)C34O)O2 (stereo not drawn)	active
C[C@@H]1CN([C@H](C)CO)C(=O)c2cc(NS(C)(=O)=O)ccc2O[C@@H]1CN(C)S(=O)(=O)c1ccc(F)cc1	inactive
C[C@H](CO)N1C[C@H](C)[C@@H](CN(C)C(=O)Nc2ccc3c(c2)OCO3)Oc2c(NS(=O)(=O)c3cn(C)cn3)cccc2C1=O	inactive
C[C@@H]1CN([C@H](C)CO)C(=O)c2cccc(NC(=O)C3CC3)c2O[C@@H]1CN(C)S(=O)(=O)c1cccs1	inactive
CC(C)(C)c1ccc(-c2nc3ccccc3s2)cc1	inactive
C[C@H]1CN([C@@H](C)CO)S(=O)(=O)c2ccc(C#Cc3cccnc3)cc2O[C@@H]1CN(C)C(=O)CN(C)C	inactive
C[C@H](CO)N1C[C@H](C)[C@@H](CN(C)Cc2ccc(Oc3ccccc3)cc2)Oc2c(NC(=O)C3CCCCC3)cccc2C1=O	active
O=C(Nc1cccc2cccnc12)[C@@H]1[C@H](c2ccc(C(F)(F)F)cc2)CC(=O)N1C(=O)OCc1ccccc1	inactive
C[C@H]1CN([C@@H](C)CO)C(=O)c2cccc(NS(=O)(=O)c3ccc(Cl)cc3)c2O[C@@H]1CN(C)Cc1ccc(C(=O)Nc2ccccc2N)cc1	inactive
C[C@@H]1CN([C@H](C)CO)C(=O)c2cc(NC(=O)Cn3cnnn3)ccc2O[C@@H]1CN(C)C(=O)Nc1ccccc1	inactive
C[n+]1c2cc(N)ccc2cc2ccc(N)cc21.[Cl-]	active
C[C@@H]1CN([C@@H](C)CO)C(=O)c2cc(NC(=O)Nc3ccc4c(c3)OCO4)ccc2O[C@@H](C)CCCCO[C@@H]1CN(C)S(=O)(=O)c1ccc(F)cc1	inactive
COc1ccccc1-c1cnc2c(c1)C(=O)N([C@@H](C)CO)C[C@H](C)[C@@H](CN(C)C(=O)c1ccncc1)O2	inactive
